Results from PubChem BioAssay (Tox21).
Inconclusive results are not listed. Activity calls are given as the source filed them. Unless noted, the call rests on the fitted dose curve; in most records, active means well fitted curve in the direction sought with a large enough effect in the repeat runs; inconclusive means weak or mixed curves; inactive means no such curve, though single readings can be large; an effect the other way counts as inactive or inconclusive.

Legend:
[1] = qHTS assay to identify small molecule antagonists of the retinoid acid receptor (RAR) signaling pathway - cell viability counter screen (AID 1159551); further: nearly all actives have a fitted effect of over 35% in size
In short: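 Luminescent ATP quantitation (CellTiter-Glo) gave cell viability in C3RL4 cells exposed to test chemicals for 6 h at 37 C alongside 1 uM final retinol.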

[2] = qHTS assay to identify small molecule antagonists of the retinoic acid receptor (RAR) signaling pathway (AID 1159552; further: nearly all actives have a fitted effect of over 50% in size)
In short: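 Cells of the C3RL4 line were seeded, incubated overnight, then dosed with compounds in DMSO followed immediately by retinol (1 uM final). Six hours later luciferase detection reagent went in; signal was measured after 30 min at RT.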

[3] = qHTS assay to identify small molecule agonists of the retinoic acid receptor (RAR) signaling pathway (AID 1159553)
In short: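 Luminescence from a RARE-driven luciferase reporter in C3RL4 cells served as the read-out, measured after 30 min with detection reagent at room temperature. Compounds in DMSO were applied for 6 hr at 37 C following overnight seeding.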

[4] = qHTS assay to identify small molecule antagonists of the estrogen related receptor (ERR) signaling pathway from Tox21 library - cell viability counter screen (AID 1224834); further: nearly all actives have a fitted effect of over 30% in size
In short: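 Fluorescence from CellTiter-Fluor gives the viability read-out, taken 30 min after reagent addition. Before that, ERR cells seeded 6 h earlier were incubated with compounds for 17.5 h at 37 C.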

[5] = qHTS assay to identify small molecule agonists of the constitutive androstane receptor (CAR) signaling pathway - cell viability counter screen (AID 1224836); further: nearly all actives have a fitted effect of over 45% in size
In short: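 HepG2-CYP2B6-hCAR, 2500 cells/well, 4 h pre-incubation; cpd 15 conc + PK11195 0.75 uM final; 23 h, 37 C/5% CO2; CellTiter-Fluor, fluorescence.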

[6] = qHTS assay to identify small molecule antagonists of the constitutive androstane receptor (CAR) signaling pathway - cell viability counter screen (AID 1224837); further: nearly all actives have a fitted effect of over 45% in size
In short: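 HepG2-CYP2B6-hCAR cells, 2500/well, 4 hr pre-incubation; compound titration, 15 conc.; CITCO 50 nM final; 23 hr, 37 C/5% CO2; CellTiter-Fluor, fluorescence intensity.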

[7] = target: Nuclear receptor subfamily 1 group I member 3 (Homo sapiens) (UniProt Q14994); experiment: qHTS assay to identify small molecule agonists of the constitutive androstane receptor (CAR) signaling pathway (AID 1224839);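 further: HepG2 cells stably carrying human CAR and a CYP2B6 luciferase reporter; nearly all actives have a fitted effect of over 15% in size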
Nuclear receptor subfamily 1 group I member 3 (Homo sapiens), sequence (Q14994 whole entry, looked up): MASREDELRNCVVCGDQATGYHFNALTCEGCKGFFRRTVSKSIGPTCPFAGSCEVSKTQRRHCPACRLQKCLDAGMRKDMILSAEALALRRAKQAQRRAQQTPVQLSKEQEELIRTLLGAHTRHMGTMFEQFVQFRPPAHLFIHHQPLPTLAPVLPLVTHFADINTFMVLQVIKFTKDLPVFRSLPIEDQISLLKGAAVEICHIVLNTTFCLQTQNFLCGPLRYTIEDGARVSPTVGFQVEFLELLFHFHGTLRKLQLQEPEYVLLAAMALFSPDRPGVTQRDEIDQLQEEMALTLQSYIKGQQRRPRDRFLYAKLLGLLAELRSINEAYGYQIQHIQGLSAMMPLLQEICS
In short: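 HepG2-CYP2B6-hCAR cells, 2500/well, 4 h pre-incubation; compounds 15 conc.; PK11195 0.75 uM final; 24 h, 37 C/5% CO2; ONE-Glo luciferase read.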

[8] = qHTS assay to identify small molecule antagonists of the estrogen related receptor signaling pathway with the pleiotropic PPARgamma coactivator (PGC) from Tox21 10K library - cell viability counter screen (AID 1224840; active means well fitted cell-killing curve with a large enough effect in the repeat runs, not every such curve was filed as active; further: nearly all actives have a fitted effect of over 40% in size)
In short: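 PGC/ERR cells, 2,000/well; 6 h pre-incubation 37 C/5% CO2; cpd in DMSO via pin tool; 17.5 h 37 C; CellTiter-Fluor, 30 min; fluorescence.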

[9] = qHTS assay to identify small molecule agonists of the hypoxia (HIF-1) signaling pathway - cell viability counter screen (AID 1224844; calls by dose curve; further: nearly all actives have a fitted effect of over 50% in size)
In short: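 ME-180 HRE-bla cells, 2,000/well, 0.5% dialyzed FBS; 5 hr settle, 17 hr compound at 37C/5% CO2; CCF4-AM reporter read first, then CellTiter-Glo luminescence after 30 min RT.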

[10] = qHTS assay to identify small molecule agonists of H2AX (AID 1224845; active means well fitted activation curve with a large enough effect in the signal ratio in the repeat runs, not every such curve was filed as active; the % refers to the signal ratio)
In short: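 Phospho-H2AX Ser139 measured by HTRF (ex 320 nm; em 665 and 620 nm) after 24 hr antibody incubation. Compounds, 15 concentrations, 0.76% DMSO, were applied to CHO-K1 cells for 3hr at 37C before lysis.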

[11] = qHTS assay to identify small molecule agonists of the hypoxia (HIF-1) signaling pathway (AID 1224846; active means well fitted activation curve with a large enough effect in the signal ratio in the repeat runs, not every such curve was filed as active; the % refers to the signal ratio)
In short: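 Cell line: CellSensor HRE-bla ME-180; 2,000 cells/well; 0.5% dialyzed FBS; 5 h preincubation; DMSO compound pin transfer; 17 h, 37C, 5% CO2; CCF4-AM added; bla FRET signal scored for activation.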

[12] = qHTS assay to identify small molecule agonists of H2AX - cell viability counter screen (AID 1224847; calls by dose curve;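 further: wild-type CHO-K1 cells; top concentration of the series differs between compounds; nearly all actives have a fitted effect of over 30% in size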)
In short: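 Cells plated first: CHO-K1, 1000 per well in 10% FBS medium, incubated overnight at 37C. Then 15-point compound titration added (final DMSO 0.76%) for 3 hr. Finally CellTiter-Glo added and luminescence read.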

[13] = qHTS RealTime-Glo MT Cell Viability Assay in HepG2 cells - 24 hour (AID 1224867); further: nearly all actives have a fitted effect of over 50% in size
In short: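 HepG2 suspension premixed with RealTime-Glo reagents is plated at 600 cells per well and left 5 h at 37 C/5% CO2. Compounds in DMSO then go in, and bioluminescence reflecting viable cell number is recorded over 40 h.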

[14] = qHTS assay to identify small molecule antagonists of the estrogen related receptor signaling pathway with the pleiotropic PPARgamma coactivator (PGC) from Tox21 10K library (AID 1224841; call rule not given here; further: actives are mostly falling curves and most rising ones were filed inactive; nearly all actives have a fitted effect of over 50% in size)
In short: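 PGC/ERR cell line, 2,000 cells/well; 6 h pre-incubation 37 C/5% CO2; compounds (DMSO) pinned in; 18 h, 37 C; One-Glo, 30 min RT; luminescence.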

[15] = qHTS assay to identify small molecule agonists of the estrogen related receptor (ERR) signaling pathway from Tox21 library (AID 1224849; calls by dose curve; further: nearly all actives have a fitted effect of over 15% in size); conditions: ERR reporter cell line, ONE-Glo luciferase, 18 h; at 92.4 µM (top of the series) unless noted
In short: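 ERR cells, 6 h pre-incubation 37 C/5% CO2; cpd in DMSO pinned; 18 h 37 C; ONE-Glo added, 30 min RT; luminescence read. Agonist mode, qHTS.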

[16] = target: Thyrotropin receptor (Homo sapiens) (UniProt P16473); experiment: qHTS assay to identify small molecule agonists of the thyroid stimulating hormone receptor (TSHR) signaling pathway (AID 1224843; calls by dose curve; further: nearly all actives have a fitted effect of over 45% in size)
Thyrotropin receptor (Homo sapiens), sequence (P16473 whole entry, looked up): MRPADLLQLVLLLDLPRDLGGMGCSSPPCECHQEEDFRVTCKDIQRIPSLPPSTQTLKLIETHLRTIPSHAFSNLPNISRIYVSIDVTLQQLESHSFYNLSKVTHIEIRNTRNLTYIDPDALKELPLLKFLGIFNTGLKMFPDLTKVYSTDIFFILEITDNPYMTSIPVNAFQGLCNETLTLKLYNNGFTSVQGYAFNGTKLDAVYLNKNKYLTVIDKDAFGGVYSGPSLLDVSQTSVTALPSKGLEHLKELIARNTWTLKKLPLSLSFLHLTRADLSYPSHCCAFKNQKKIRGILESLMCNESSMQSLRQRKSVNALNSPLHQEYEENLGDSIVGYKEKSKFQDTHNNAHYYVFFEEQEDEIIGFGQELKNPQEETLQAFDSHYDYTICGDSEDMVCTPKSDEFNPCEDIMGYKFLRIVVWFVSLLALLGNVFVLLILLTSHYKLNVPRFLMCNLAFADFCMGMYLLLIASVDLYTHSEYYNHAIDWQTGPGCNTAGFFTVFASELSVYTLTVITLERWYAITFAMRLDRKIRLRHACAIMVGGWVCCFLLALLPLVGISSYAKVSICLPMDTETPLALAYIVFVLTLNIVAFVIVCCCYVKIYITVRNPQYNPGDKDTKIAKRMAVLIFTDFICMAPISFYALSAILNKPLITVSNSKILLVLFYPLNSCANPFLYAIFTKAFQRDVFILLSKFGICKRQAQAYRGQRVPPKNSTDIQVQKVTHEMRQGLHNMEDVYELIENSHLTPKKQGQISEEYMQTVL
In short: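 HEK293 cells stably bearing the thyrotropin receptor were plated at 800 cells/well and challenged with compound (30 min, RT). Accumulated cAMP was quantified via cAMP-d2 competing for cryptate-tagged antibody.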

[17] = target: Luciferin 4-monooxygenase (Photinus pyralis) (UniProt P08659); experiment: qHTS assay to identify small molecule inhibitors of firefly luciferase (AID 1224835); further: nearly all actives have a fitted effect of over 25% in size
Luciferin 4-monooxygenase (Photinus pyralis), sequence (P08659 whole entry, looked up): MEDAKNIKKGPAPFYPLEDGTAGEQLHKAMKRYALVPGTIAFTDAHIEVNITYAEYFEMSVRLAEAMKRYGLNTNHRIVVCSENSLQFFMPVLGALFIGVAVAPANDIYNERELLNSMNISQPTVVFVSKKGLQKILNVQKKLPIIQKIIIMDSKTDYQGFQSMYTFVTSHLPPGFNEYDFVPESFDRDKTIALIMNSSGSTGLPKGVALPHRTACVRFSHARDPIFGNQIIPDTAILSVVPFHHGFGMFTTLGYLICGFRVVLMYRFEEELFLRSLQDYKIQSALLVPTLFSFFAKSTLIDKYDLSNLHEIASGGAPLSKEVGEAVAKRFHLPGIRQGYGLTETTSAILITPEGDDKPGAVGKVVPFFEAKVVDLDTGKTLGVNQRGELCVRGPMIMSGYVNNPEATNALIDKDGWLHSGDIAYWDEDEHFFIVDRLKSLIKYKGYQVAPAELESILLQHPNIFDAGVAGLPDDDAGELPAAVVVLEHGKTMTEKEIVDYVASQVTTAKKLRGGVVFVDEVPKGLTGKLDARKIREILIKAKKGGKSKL
In short: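 Inhibition of purified Photinus luciferase is measured by luminescence. Substrate levels (D-luciferin, ATP) sit at their KM values. Each compound is tested in a concentration series.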

[18] = qHTS assay to identify small molecule antagonists of the estrogen related receptor (ERR) signaling pathway from Tox21 library (AID 1224848); further: nearly all actives have a fitted effect of over 50% in size
In short: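 Reading was by luminescence 30 min after ONE-Glo addition. Before that, ERR cells at 2,000 per well had rested 6 h at 37 C/5% CO2 and then received pin-tooled compounds in DMSO for 18 h at 37 C.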

[19] = target: Nuclear receptor subfamily 1 group I member 3 (Homo sapiens) (UniProt Q14994); experiment: qHTS assay to identify small molecule antagonists of the constitutive androstane receptor (CAR) signaling pathway (AID 1224838);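 further: HepG2 cells stably expressing hCAR with CYP2B6 luciferase reporter stimulated by CITCO; nearly all actives have a fitted effect of over 40% in size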
In short: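 HepG2-CYP2B6-hCAR cells; 4 h pre-incubation; cpd (15 conc) + CITCO 50 nM final; 24 h, 37 C/5% CO2; ONE-Glo, luminescence.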
On the % scale 0 is the no-effect control and ±100 the full control effect.

Cc1cc2c(cc1CC(=O)c1sccc1S(=O)(=O)Nc1onc(C)c1Cl)OCO2
inactive: outcome [1] | outcome [2] | Potency [3] | outcome [4] | outcome [5] | outcome [6] | Potency [7] | outcome [8] | outcome [9] | outcome [10] | outcome [11] | outcome [12] | outcome [13]

C/C=C(\C)C(=O)OC/C=C(\C)CCC=C(C)C
inactive: outcome [1] | outcome [2] | Potency [3] | outcome [4] | outcome [5] | outcome [6] | outcome [8] | Potency [14] | outcome [9] | outcome [10] | outcome [11] | outcome [12] | activity change, positive = activation [15] 10.5% | outcome [13]

CCCC(=O)C(CC)Sc1ccoc1C (stereo not drawn)
inactive: outcome [1] | outcome [2] | outcome [4] | outcome [5] | outcome [6] | Potency [7] | outcome [8] | Potency [16] | outcome [9] | outcome [10] | outcome [11] | outcome [13]

COc1ccccc1N1CCN(CC(O)COc2cc(OC)c(OC)c(OC)c2)CC1 (stereo not drawn)
inactive: outcome [1] | outcome [2] | outcome [4] | Potency [17] | outcome [5] | outcome [6] | Potency [7] | outcome [8] | Potency [16] | outcome [9] | outcome [10] | outcome [11] | outcome [12] | outcome [13]

CN(C)CCc1c[nH]c2ccc(C[C@H]3COC(=O)N3)cc12
inactive: outcome [1] | outcome [2] | outcome [4] | Potency [17] | outcome [5] | outcome [6] | outcome [8] | Potency [16] | outcome [10] | outcome [11] | outcome [12] | outcome [13]

C[C@]12C=CC(=O)C=C1[C@@H](F)C[C@@H]1[C@@H]2[C@@H](O)C[C@@]2(C)[C@H]1CC[C@]2(O)C(=O)CO
inactive: outcome [1] | outcome [2] | outcome [5] | outcome [6] | outcome [8] | Potency [14] | Potency [16] | outcome [9] | outcome [10] | outcome [11] | outcome [12] | outcome [18] | activity change, positive = activation [15] -4.03% [at 42.5 µM] | outcome [13]

Cc1cccc(N)n1
inactive: outcome [1] | outcome [2] | outcome [4] | Potency [17] | outcome [5] | outcome [6] | outcome [8] | Potency [16] | outcome [9] | outcome [10] | outcome [11] | outcome [12] | outcome [13]

CC(C)(O)CCCC1=CCC(C=O)CC1 (stereo not drawn)
inactive: outcome [1] | outcome [2] | outcome [4] | Potency [17] | outcome [5] | outcome [6] | outcome [19] | Potency [7] | outcome [8] | Potency [16] | outcome [9] | outcome [10] | outcome [11] | outcome [12] | outcome [13]

N[C@H]1C(O)O[C@H](CO)[C@@H](O)[C@@H]1O (stereo partly drawn)
inactive: outcome [1] | outcome [2] | outcome [4] | Potency [17] | outcome [5] | outcome [6] | Potency [7] | outcome [8] | Potency [14] | Potency [16] | outcome [9] | outcome [10] | outcome [11] | outcome [12] | activity change, positive = activation [15] 3.25% [at 42.5 µM] | outcome [13]
